Records with an inconclusive call do not appear. The source made the active and inactive calls. Unless noted, the call rests on the fitted dose curve; in most records, active means well fitted curve in the direction sought with a large enough effect; inconclusive means small, poorly fitted or top-dose-only effect, or another doubt; inactive means no such curve, though single readings can be large; an effect the other way counts as inactive or inconclusive.
Legend:
[1] = qHTS Assay for Identification of Small Molecule Agonists for Thrombopoietin (TPO) Signaling Pathway (AID 917)
In short: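 Stimulation at the TPO EC50 (26 pM final) was used to detect activators. Ba/F3 mouse cells bearing human TPO receptor and a luciferase reporter under the Glycoprotein IIb promoter were exposed to compounds for 24 hrs at 37 C.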

[2] = S16 Schwann cell PMP22 intronic element firefly luciferase assay (AID 624032); further: nearly all actives have a fitted effect of over 30% in size
In short: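 Luciferase reporter of PMP22 intronic-element expression in stably transfected S16 rat Schwann cells, read by ONE-Glo luminescence after 24 h compound exposure at 37 C. Activity scaled between DMSO (0%) and positive-control PTC124; concentration-effect curves quality-classified.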

3D7 = assay: qHTS profiling for inhibitors of Plasmodium falciparum proliferation (AID 504749); further: nearly all actives have a fitted effect of over 60% in size; further: potency means the concentration at half of the fitted maximal effect; conditions: P. falciparum in erythrocytes, SYBR Green DNA, 72 h; series mostly up to 12.8 µM
In short: (§1)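 SYBR Green fluorescence of parasite DNA, read after lysis and overnight dark incubation, measured growth over 72 h in erythrocyte culture at 0.3% parasitemia and 2.5% hematocrit. Data normalised to DMSO and 0.29 uM artemisinin, with plate-drift correction.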

ATS95 = assay: as above; conditions: P. falciparum in erythrocytes, SYBR Green DNA, 72 h; series mostly up to 12.8 µM
In short: as §1

CP192 = assay: as above; conditions: P. falciparum in erythrocytes, SYBR Green DNA, 72 h; series mostly up to 28.7 µM
In short: as §1

CP194 = assay: as above; conditions: P. falciparum in erythrocytes, SYBR Green DNA, 72 h; series mostly up to 12.8 µM
In short: as §1

CP203 = assay: as above; conditions: P. falciparum in erythrocytes, SYBR Green DNA, 72 h; series mostly up to 12.8 µM
In short: as §1

CP215 = assay: as above; conditions: P. falciparum in erythrocytes, SYBR Green DNA, 72 h; series mostly up to 28.7 µM
In short: as §1

CP260 = assay: as above; conditions: P. falciparum in erythrocytes, SYBR Green DNA, 72 h; series mostly up to 12.8 µM
In short: as §1

DIV14 = assay: as above; conditions: P. falciparum in erythrocytes, SYBR Green DNA, 72 h; series mostly up to 12.8 µM
In short: as §1

DIV17 = assay: as above; conditions: P. falciparum in erythrocytes, SYBR Green DNA, 72 h; series mostly up to 12.8 µM
In short: as §1

GB4 = assay: as above; conditions: P. falciparum in erythrocytes, SYBR Green DNA, 72 h; series mostly up to 12.8 µM
In short: as §1

PAD = assay: as above; conditions: P. falciparum in erythrocytes, SYBR Green DNA, 72 h; series mostly up to 12.8 µM
In short: as §1

TAB109 = assay: as above; conditions: P. falciparum in erythrocytes, SYBR Green DNA, 72 h; series mostly up to 12.8 µM
In short: as §1

W2 = assay: as above; conditions: P. falciparum in erythrocytes, SYBR Green DNA, 72 h; series mostly up to 12.8 µM
In short: as §1

CP266 = assay: as above; conditions: P. falciparum in erythrocytes, SYBR Green DNA, 72 h; series mostly up to 28.7 µM
In short: as §1

[3] = target: Muscarinic acetylcholine receptor M1 (Rattus norvegicus) (UniProt P08482); assay: qHTS Assay for Antagonists of Acetylcholine Muscarinic M1 Receptor: Measurement of IP-One Response (AID 944); further: nearly all actives have a fitted effect of over 75% in size
In short: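 Antagonist mode with rat M1 receptor transfected into CHO cells. Compound is added first for 10 min, carbachol at its EC80 follows for 30 min, and lysis reagents then allow TR-FRET detection of accumulated IP1.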

[4] = target: Cytochrome P450 3A4 (Homo sapiens) (UniProt P08684); assay: qHTS Assay for Activators of Cytochrome P450 3A4 (AID 885); further: nearly all actives have a fitted effect of over 65% in size
In short: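 Activators are scored by enhanced luminescence from CYP3A4 conversion of luciferin-PPXE (25uM, equal to KM) to luciferin, after 60 min at RT with an NADPH-regenerating system.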

CP297 = assay: qHTS profiling for inhibitors of Plasmodium falciparum proliferation (AID 504749); further: nearly all actives have a fitted effect of over 60% in size; further: potency means the concentration at half of the fitted maximal effect; conditions: P. falciparum in erythrocytes, SYBR Green DNA, 72 h; series mostly up to 12.8 µM
In short: as §1

[5] = S16 Schwann cell PMP22 intronic element beta-lactamase assay (AID 624044; calls by dose curve; further: nearly all actives have a fitted effect of over 15% in size)
In short: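 Beta-lactamase reporter under a PMP22 intronic regulatory element in stable S16 rat Schwann cells; 24 h compound exposure. 460 nm blue signal normalized between DMSO (0%) and potassium clavulanate, with 535 nm FRET tracking viability; curves classed by r2 and response.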

Measured: Potency

Chain of Muscarinic acetylcholine receptor M1 (Rattus norvegicus) (P08482 whole entry, looked up): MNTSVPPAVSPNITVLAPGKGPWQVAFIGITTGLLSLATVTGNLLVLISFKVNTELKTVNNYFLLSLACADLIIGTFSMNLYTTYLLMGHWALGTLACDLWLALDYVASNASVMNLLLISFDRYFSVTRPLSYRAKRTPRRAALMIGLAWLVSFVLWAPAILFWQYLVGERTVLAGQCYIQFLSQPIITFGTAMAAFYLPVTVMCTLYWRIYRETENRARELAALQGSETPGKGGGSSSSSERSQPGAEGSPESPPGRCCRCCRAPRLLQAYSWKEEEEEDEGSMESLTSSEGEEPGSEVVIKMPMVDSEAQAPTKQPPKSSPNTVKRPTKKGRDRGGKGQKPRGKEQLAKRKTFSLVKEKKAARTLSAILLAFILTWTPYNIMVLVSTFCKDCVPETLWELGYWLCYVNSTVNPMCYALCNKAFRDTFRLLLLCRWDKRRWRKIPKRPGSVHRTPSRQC
Chain of Cytochrome P450 3A4 (Homo sapiens) (P08684 whole entry, looked up): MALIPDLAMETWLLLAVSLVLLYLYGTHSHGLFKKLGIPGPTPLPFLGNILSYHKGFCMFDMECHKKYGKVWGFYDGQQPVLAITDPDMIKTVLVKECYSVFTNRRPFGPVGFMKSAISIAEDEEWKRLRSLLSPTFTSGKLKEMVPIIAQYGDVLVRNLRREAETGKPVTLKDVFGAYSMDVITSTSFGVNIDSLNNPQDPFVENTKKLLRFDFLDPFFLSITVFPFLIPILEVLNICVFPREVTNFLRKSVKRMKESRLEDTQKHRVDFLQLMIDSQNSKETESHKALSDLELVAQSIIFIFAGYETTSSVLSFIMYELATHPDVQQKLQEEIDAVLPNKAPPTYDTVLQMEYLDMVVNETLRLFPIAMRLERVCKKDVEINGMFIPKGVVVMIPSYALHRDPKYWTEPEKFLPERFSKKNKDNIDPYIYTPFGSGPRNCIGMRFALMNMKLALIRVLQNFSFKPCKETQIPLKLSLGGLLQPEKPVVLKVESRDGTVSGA

CO[C@]1(NC(=O)CSCC#N)C(=O)N2C(C(=O)O)=C(CSc3nnnn3C)CS[C@H]21
not listed: CP266 | [3] | [4] | CP297 | [5]
inactive: all other assays above

CCCN(CCC)C(=O)[C@@H](CCC(=O)O)NC(=O)c1ccccc1
not listed: [3] | [4] | CP297 | [5]
inactive: all other assays above

COc1ccc([C@H]2Sc3ccccc3N(CCN(C)C)C(=O)[C@H]2OC(C)=O)cc1
inactive: [1]

C[C@@H](C[N+](C)(C)C)OC(N)=O
inactive: [1] | [3]

COc1ccccc1CNc1ncnc2ccc(-c3ccc(N(C)C)cc3)cc12
inactive: [4]

CC(C)(Oc1ccc([C@@H]2CC2(Cl)Cl)cc1)C(=O)O
inactive: [1]

C[C@@](N)(Cc1ccc(O)c(O)c1)C(=O)O
inactive: [4] | [1]

CC(C)(O/N=C(\C(=O)N[C@@H]1C(=O)N2C(C(=O)[O-])=C(C[n+]3ccccc3)CS[C@@H]12)c1csc(N)n1)C(=O)O
not listed: [1] | [3] | [4] | [5]
inactive: all other assays above

CO[C@H]1C[C@@H](O[C@@H]2[C@H](C)[C@H](O[C@@H]3O[C@@H](C)C[C@@H](N(C)C)[C@@H]3O)[C@H](C)C[C@]3(CO3)C(=O)[C@H](C)[C@H](O)[C@H](C)[C@H](C)OC(=O)[C@@H]2C)O[C@@H](C)[C@H]1O
not listed: [1] | [3]
inactive: all other assays above

CC1(C)O[C@@H]2C[C@H]3[C@H]4C[C@H](F)C5=CC(=O)C=C[C@@]5(C)[C@@H]4[C@H](O)C[C@]3(C)[C@]2(C(=O)CO)O1
not listed: [1] | [3]
inactive: all other assays above

CC(=O)O[C@@H](C)C[N+](C)(C)C
not listed: ATS95 | CP215 | PAD | [4]
inactive: all other assays above

CN1[C@@H](CC(=O)c2ccccc2)CCC[C@@H]1C[C@@H](O)c1ccccc1
inactive: [1]

CCN[C@@H]1C[C@H](C)S(=O)(=O)c2sc(S(N)(=O)=O)cc21
not listed: [1] | [3] | [4]
inactive: all other assays above

CN1CCc2cccc3c2[C@@H]1Cc1ccc(O)c(O)c1-3
inactive: [3]

C=CCc1ccccc1OC[C@H](O)CNC(C)C
inactive: [1] | [3]

NC(=O)OC[C@H](O)COc1ccc(Cl)cc1
not listed: [1] | [3] | [4]
inactive: all other assays above

COc1cc(=O)n(C)c2c(OC[C@@H](O)C(C)(C)O)cccc12
inactive: [4] | [1] | [3]

CCN(CC)CC#CCOC(=O)[C@@](O)(c1ccccc1)C1CCCCC1
inactive: [4] | [2] | [5] | CP192 | CP203 | CP215 | CP266
active: DIV14 7.57 µM | DIV17 4.78 µM | W2 5.36 µM

COCCc1ccc(OC[C@H](O)CNC(C)C)cc1
not listed: [3] | [4]
inactive: all other assays above

CN(N=O)C(=O)N[C@H]1[C@@H](O)[C@H](O)[C@H](CO)O[C@@H]1O
not listed: [1] | [3] | [4] | [5]
inactive: all other assays above

CCCN[C@@H](C)C(=O)Nc1c(C)csc1C(=O)OC
not listed: [1] | [2] | [3]
inactive: all other assays above
